According to PubChem BioAssay AID1946 (Johns Hopkins Ion Channel Center, 2009):
Among all 2,400 compounds or so, about 180 (7.5%) were called active.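 The calls were made as follows: active = readout below zero, meaning a drop past 3 SD under the dofetilide-free negative control mean; inactive = the rest.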 The entries come from a sample that favours actives as a whole.

Biological target: Potassium voltage-gated channel subfamily KQT member 2 (Rattus norvegicus) (UniProt O88943)
Assay: rat KCNQ2 channel inhibition by compounds alone, confirmation, counter-screen for hERG block protector project, cell-based, CHO, FluxOR thallium flux (AID 1946)
Details: CHO-KCNQ2 cells, FluxOR thallium flux fluorescence; at 10 µM; hits give low values; zero marks the 3-SD hit cutoff

Potassium voltage-gated channel subfamily KQT member 2 (Rattus norvegicus), sequence (O88943 whole entry, looked up): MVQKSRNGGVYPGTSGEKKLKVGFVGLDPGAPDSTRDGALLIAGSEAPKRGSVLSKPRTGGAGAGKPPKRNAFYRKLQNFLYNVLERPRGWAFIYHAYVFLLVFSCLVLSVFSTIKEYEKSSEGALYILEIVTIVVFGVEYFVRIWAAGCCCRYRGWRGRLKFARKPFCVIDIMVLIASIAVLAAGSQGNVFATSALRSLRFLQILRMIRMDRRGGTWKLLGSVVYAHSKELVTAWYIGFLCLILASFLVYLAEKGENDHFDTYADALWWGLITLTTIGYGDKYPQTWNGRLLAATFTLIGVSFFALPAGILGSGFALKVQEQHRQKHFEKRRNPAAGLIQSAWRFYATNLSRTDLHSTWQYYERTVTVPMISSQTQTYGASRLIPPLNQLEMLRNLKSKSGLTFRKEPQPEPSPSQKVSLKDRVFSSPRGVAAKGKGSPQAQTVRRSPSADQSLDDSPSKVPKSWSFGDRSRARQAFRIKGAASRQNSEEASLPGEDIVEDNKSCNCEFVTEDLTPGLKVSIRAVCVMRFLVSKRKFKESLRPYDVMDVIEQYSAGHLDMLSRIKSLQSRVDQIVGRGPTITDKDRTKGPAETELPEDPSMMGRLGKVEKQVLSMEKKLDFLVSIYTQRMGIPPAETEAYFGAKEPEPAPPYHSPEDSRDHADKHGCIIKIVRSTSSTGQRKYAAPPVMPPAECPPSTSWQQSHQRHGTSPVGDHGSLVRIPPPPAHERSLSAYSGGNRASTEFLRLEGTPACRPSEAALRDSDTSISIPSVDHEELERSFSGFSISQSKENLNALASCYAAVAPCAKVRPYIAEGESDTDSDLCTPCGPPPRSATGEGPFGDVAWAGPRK

SMILES | activity change vs negative control
CCOc1ccc(-c2cccc(NC(=O)c3ccc(Br)o3)c2)nn1 | -8.6% (active)
O=C(NC(=S)Nc1nc2ccc(F)cc2s1)c1ccco1 | 82.7% (inactive)
COc1ccc(NC(=S)NC(=O)c2csnn2)cc1 | 81.7% (inactive)
O=C(NNc1nc2c(F)cccc2s1)c1cc(=O)c2ccccc2o1 | 4.5% (inactive)
COc1ccc(C(=O)NC(=S)N2CCC(C)CC2)cc1Br | 74.7% (inactive)
S=c1[nH]c(-c2ccccc2)cs1 | 85.5% (inactive)
O=S(=O)(NC(=S)NC1CCCCC1)c1ccc(Br)cc1 | 36.7% (inactive)
O=C(Cn1c(=O)c2cccn2c2ccccc21)NCCc1ccc(Cl)cc1 | -3.5% (active)
Cc1ccc(Cc2c[nH]c(=S)s2)cc1 | 76.4% (inactive)
CC(=O)Nc1ccccc1C(=O)C(=O)Nc1ccc(Cl)cc1 | 5.3% (inactive)
COc1ccccc1C(=O)COC(=O)c1ccc(-n2cnnn2)cc1 | -0.2% (active)
Fc1cccc2sc(Nc3nnc(-c4ccccc4)o3)nc12 | 109% (inactive)
CC(/C=C1\SC(=S)N(NS(=O)(=O)c2ccccc2)C1=O)=C\c1ccccc1 | 47.5% (inactive)
Cc1ccc(NS(=O)(=O)c2ccc(NC(=O)c3ccccc3C(=O)O)cc2)cc1C | 10.8% (inactive)
Cc1cccc(/C=N/n2c(COc3ccccc3)n[nH]c2=S)c1 | 14.1% (inactive)
CNC(=O)CSc1nnc(-c2ccco2)n1-c1ccccc1 | 7% (inactive)
CCC(=O)N(CC)c1nc(-c2ccc(OC)cc2)cs1 | 60.4% (inactive)
Cc1ccccc1Cn1nc(C)c(NC(=O)c2ccccc2)c1C | 73% (inactive)
C=CCN(CC=C)C(=S)NC(=O)Cc1cccc2ccccc12 | 25.1% (inactive)
Cc1nc(-c2ccccc2)cn(O)c1=O | 20.4% (inactive)
Cc1c(Cl)cccc1NC(=S)N=Nc1c(O)n(CN2CCOCC2)c2ccccc12 | 28.6% (inactive)
Cc1cccc(C(=O)NC(=S)NNC(=O)COc2c(C)cccc2C)c1 | -13.3% (active)

SMILES | activity change vs negative control
COc1ccc(COC(=O)C2CCN(S(=O)(=O)c3cccs3)CC2)cc1 | 9.3% (inactive)
N/C(=N\OS(=O)(=O)c1cccc([N+](=O)[O-])c1)c1ccncc1 | 29.1% (inactive)
CC(=O)Nc1ccccc1C(=O)C(=O)Nc1ccccc1 | -2% (active)
CC1CCN(C(=S)NC(=O)c2cccs2)CC1 | 23.7% (inactive)
O=C(CN1C(=O)S/C(=C\c2cc(Cl)c(O)c(Cl)c2)C1=O)Nc1ccccc1 | -7.3% (active)
CCOc1ccc(/C=C2\CCc3ccccc3C2=O)cc1 | 10.2% (inactive)
COc1cccc(C(=O)Nc2cccc(-c3ccc(N4CCOCC4)nn3)c2)c1 | 5.2% (inactive)
Cc1cccc2nc(-c3cccnc3)c(NCCC(C)C)n12 | -23.5% (active)
CCOC(=O)c1c(-c2ccccc2)csc1NC(=S)NC | 42% (inactive)
COc1ccc(NC(=O)CN2C(=O)S/C(=C/c3cccn3-c3ccc(C(=O)O)cc3)C2=O)cc1 | 1% (inactive)
Cc1ccc(C(=O)O)cc1-c1ccc(/C=C2\SC(=O)N(CC(=O)Nc3ccccc3)C2=O)o1 | 1.7% (inactive)
Oc1ccc(Cl)cc1C1=NNC(c2cccs2)C1 (stereo unspecified) | 36.9% (inactive)
CCc1nnc(NC(=O)CSc2nc(-c3ccccc3)cc(-c3ccc(OC)cc3)c2C#N)s1 | 5.3% (inactive)
COc1cc2c(cc1OC)C(c1ccc([N+](=O)[O-])cc1)N(C(C)=O)CC2 (stereo unspecified) | -4% (active)
S=c1[nH]nc(-c2n[nH]c3c2CCC3)n1/N=C/C=C/c1ccccc1 | -4.8% (active)
Cc1ccc(C(=O)CC(=O)COc2ccc(Cl)cc2C)cc1 | 13.2% (inactive)
CN(C)CCCN=C(NO)c1ccc(Cl)cc1Cl | 6.6% (inactive)
COc1cc(C2c3c(n[nH]c3C)C(=O)N2c2ccc(C)cc2)ccc1O (stereo unspecified) | -5% (active)
Cc1cccc(C(=O)NC(=S)N2CCc3ccccc3C2)c1 | 50.3% (inactive)
O=C(NC(=S)Nc1nc2ccccc2s1)c1cccs1 | 38.4% (inactive)
CCOC(=O)Cc1csc(NC(=S)NC(=O)c2ccccc2C)n1 | 26.3% (inactive)
S=c1nc(SCc2ccccc2)[nH]c2ccccc12 | 95.4% (inactive)

SMILES | activity change vs negative control
Cc1ccc(OCc2ccoc2C(=O)O)cc1C | 45.7% (inactive)
COc1cccc(C(=O)NNC(=O)C(=O)Nc2cccc3ccccc23)c1 | 91% (inactive)
COc1cc(C(=O)Nc2ccc(O)cc2C(=O)O)ccc1OC(C)=O | 3.8% (inactive)
CCC(C)c1ccccc1NC(=S)NC(=O)c1ccco1 (stereo unspecified) | 82% (inactive)
CCOc1ccc(-n2cnc3sc(C)c(C)c3c2=O)cc1 | 3% (inactive)
Cc1cccc(N2CCN(C(=O)CNC(=O)c3cccc([N+](=O)[O-])c3)CC2)c1C | 1.9% (inactive)
Cc1cccc(/C=N/NC(=O)c2cc(Br)ccc2O)n1 | 23.8% (inactive)
COc1cccc(CN(C)CC2CCCN(CCc3ccc(Cl)cc3)C2)c1OC (stereo unspecified) | -3.8% (active)
COc1cc(NC(=O)CCCOc2ccc(Cl)cc2Cl)c(C(=O)O)cc1OC | 4.3% (inactive)
Cc1c(-c2ccn[nH]2)cc(NC(=O)c2ccc(Cl)cc2)c(=O)n1N | -0.8% (active)
CCc1cc2c(=O)n(CCC(C)C)c(=S)[nH]c2s1 | 83.4% (inactive)
C=CCNC(=S)Nc1nc2c(cc1C(=O)OCC)CCCC2 | 15.6% (inactive)
O=c1cc(-c2ccccc2)nc2c(-c3ccccc3)c(C(F)(F)F)[nH]n12 | 81.1% (inactive)
O=C(CN1CCCCCCC1)Nc1cccc(Cl)c1Cl | -6.4% (active)
O=C(NC(=S)N1CCCCCC1)c1ccc(Cl)cc1Cl | 30.8% (inactive)
O=C(NC(=S)NCCC1=CCCCC1)c1ccc(Br)o1 | 26.5% (inactive)
COc1ccc(C(=O)CC(=O)C(=O)Nc2ccc(C)cc2Cl)cc1 | 39.7% (inactive)
COc1ccc(C(=O)NNC(=O)C(=O)Nc2ccc(C)cc2)cc1 | 36.9% (inactive)
COc1ccccc1NC(=O)C(=O)NNC(=O)c1ccco1 | 47.8% (inactive)
O=C(NC(=S)Nc1cc(C(F)(F)F)ccc1N1CCOCC1)c1ccco1 | 11.7% (inactive)
Cc1ccc(Cl)cc1NC(=O)COC(=O)c1ccccc1O | 6.8% (inactive)
CN(C(=O)CSc1ncnc2sc(-c3ccccc3)cc12)C1CCS(=O)(=O)C1 (stereo unspecified) | 94.7% (inactive)
